Screening results from PubChem BioAssay.
Artemis inh = blocks endonuclease activity of human Artemis; Q96SD1; recombinant Artemis, quenched FAM hairpin cleavage fluorescence; inhibition, % at 10 µM; actives 0.78% (n = 30,000);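 active = at 10 µM dose, at least 30% inhibition, measured as corrected fluorescence normalized to stimulator and neutral control wells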
Target sequence (Q96SD1 whole entry, looked up): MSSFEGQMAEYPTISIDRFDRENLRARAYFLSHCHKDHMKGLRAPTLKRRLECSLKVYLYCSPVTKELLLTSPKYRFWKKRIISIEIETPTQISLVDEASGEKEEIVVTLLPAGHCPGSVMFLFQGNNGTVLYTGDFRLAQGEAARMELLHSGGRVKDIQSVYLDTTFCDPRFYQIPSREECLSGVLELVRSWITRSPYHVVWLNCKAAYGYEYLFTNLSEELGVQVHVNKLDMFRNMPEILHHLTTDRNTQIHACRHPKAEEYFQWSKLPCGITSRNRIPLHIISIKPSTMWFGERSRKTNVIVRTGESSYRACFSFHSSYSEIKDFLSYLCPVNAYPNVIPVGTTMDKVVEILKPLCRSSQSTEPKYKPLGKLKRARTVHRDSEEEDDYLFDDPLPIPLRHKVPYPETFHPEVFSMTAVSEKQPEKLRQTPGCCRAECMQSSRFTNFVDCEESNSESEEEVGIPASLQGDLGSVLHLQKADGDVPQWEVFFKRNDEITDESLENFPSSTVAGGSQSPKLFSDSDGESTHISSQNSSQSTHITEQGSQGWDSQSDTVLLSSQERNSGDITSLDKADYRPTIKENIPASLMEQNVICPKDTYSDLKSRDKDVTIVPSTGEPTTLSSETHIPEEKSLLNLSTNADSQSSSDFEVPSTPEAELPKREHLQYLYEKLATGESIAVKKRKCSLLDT
Of the large screens only hits and unclear results are named; the others gave an inactive call. This excerpt belongs to a sample that is enriched for hits.

CC(=O)N(/N=C1\Sc2ccccc2C1=O)c1ccccc1C	Artemis inh 31.9
N=c1c(C(=O)NCc2ccc(F)cc2)cc2c(=O)n3ccccc3nc2n1Cc1ccco1	none
O=C(Nc1nc2n(n1)C(c1ccccc1)CC(c1ccc(Cl)cc1)N2)c1ccco1 (stereo not given)	Artemis inh 31
CCC(=O)N1c2ccc(C)cc2C2=NNC(=S)NC21O (stereo not given)	none
N#Cc1c(NC(=O)CSc2ncnc3sccc23)oc(-c2ccco2)c1-c1ccco1	Artemis inh 31
N=c1c(C(=O)NCc2ccco2)cc2c(=O)n3ccccc3nc2n1Cc1ccccc1	none
N#Cc1nc(-c2ccc(OCc3ccc(Cl)cc3)cc2)oc1NCCCn1ccnc1	Artemis inh 49
O=C(c1ccco1)N1CCN(C(=O)c2cc(-c3ccncc3)nc3ccc(Br)cc23)CC1	none
Cc1ccc(C)c(/C(O)=C2/C(=O)C(=O)N(CCN3CCOCC3)C2c2ccco2)c1 (stereo not given)	none
COC(=O)CSc1snnc1-c1ccc(Cl)cc1Cl	none
Cc1ccc(/C=N\Nc2nc3ccc(Cl)cc3[nH]2)o1	none
COc1ccc(CCNC(=O)CSc2nc3c(c(=O)n(C)c(=O)n3C)n2C)cc1OC	none
CCOC(=O)c1sc(C)c2c1NC(c1ccc(Cl)cc1)NC2=O (stereo not given)	none
COCCCn1c(=N)c(C(=O)NC2CCCCC2)cc2c(=O)n3ccccc3nc21	none
CC1Cc2ccccc2N1C(=O)CSc1nc2c(c(=O)n(C)c(=O)n2C)n1Cc1ccc(F)cc1 (stereo not given)	none
O=C(c1nc2nc(-c3cccs3)cc(C(F)(F)F)n2n1)N1CCN(Cc2ccccc2)CC1	none
CCOc1nc(NCc2ccco2)nc(Nc2ccc(OC)cc2)n1	none
Cc1cc(C)n(-c2nc(NC(C)(C)C)nc(NC(C)(C)C)n2)n1	none
N#CCCNc1ccc(OCCC#N)cc1	none
Cc1sc(NC(=O)C2CCCCC2C(=O)O)c(C(N)=O)c1-c1ccccc1 (stereo not given)	none
COc1ccc(-c2nn(-c3ccccc3)cc2CO)cc1	none
O=C(NC(C(=O)N/N=C/c1c2ccccc2cc2ccccc12)c1n[nH]c(=O)c2ccccc12)c1ccccc1 (stereo not given)	Artemis inh 44
O=C(Cc1ccccc1)NC(Nc1ccccc1)C(Cl)(Cl)Cl (stereo not given)	Artemis inh 31
Cc1c(Cl)cccc1Nc1nc(N)nc(CN2CCCCCC2)n1	none
CCOC(=O)/C(C#N)=C/C1=C(N2CCCC2)CC(C)(CC)OC1 (stereo not given)	none
O=[N+]([O-])c1cc(/C=N/N2CCN(C3c4ccccc4-c4ccccc43)CC2)ccc1Cl	none
O=C(NCCC1=CCCCC1)C1COc2ccccc2O1 (stereo not given)	none
Oc1c(C(Nc2ccccn2)c2ccccn2)ccc2cccnc12 (stereo not given)	Artemis inh 38
COC(=O)c1ccc(N2CCN(CC(=O)c3ccc(-c4ccccc4)cc3)CC2)c([N+](=O)[O-])c1	none
CN1CCN(CCC(=O)Nc2ccc3c(c2)OCO3)CC1	none
O=C1CCCN1c1ccc(S(=O)(=O)Oc2cccc(Cl)c2)cc1[N+](=O)[O-]	none
O=C(N/N=C/c1ccccc1)c1sccc1OCc1ccc(F)cc1	none
CCC(=O)Nc1ccc(C(=O)Nc2ccc3c(c2)OCO3)cc1	Artemis inh 36
CC(=O)N(/N=C1\Sc2ccccc2C1=O)c1ccc(C)cc1C	none
Cc1ccc(OCC(=O)OCC(=O)c2c(N)n(C)c(=O)n(C)c2=O)cc1C	none
O=C1CC(c2ccccc2)n2nc(NC(=O)C3CCCO3)nc2N1 (stereo not given)	none
N#Cc1nc(-c2ccc(OCc3ccccc3)cc2)oc1NCc1ccco1	none
COC(=O)C1=C(C)N(CCc2ccc(OC)c(OC)c2)C(=O)/C1=C\N(C)C	none
COc1cccc(/C=N/NC(=O)CSc2nnc(C)n2-c2ccccc2)c1OC	none
COc1ccc(Nc2nc(NCc3ccco3)nc(N/N=C/c3ccccc3)n2)cc1	Artemis inh 72
CC(=O)NC(c1ccco1)c1ccc2cccnc2c1O (stereo not given)	none
Cc1nc(SCC(=O)N2c3ccccc3Sc3ccccc32)n[nH]1	none
Cc1ccccc1-c1coc2cc(O)ccc2c1=O	none
O=C(O)c1ccccc1C(=O)OCc1ccccc1	none
O=C(CCc1ccc(Oc2cc([N+](=O)[O-])cc([N+](=O)[O-])c2)cc1)N1CCCCC1	none
COc1cc(COCC(O)CN2CCOCC2)cc(OC)c1OC (stereo not given)	none
O=C(Cn1cnc2cc(Cl)ccc2c1=O)Nc1ccc2c(c1)OCO2	none
CCCOc1ccc(C(C)=O)cc1CSc1nc(O)cc(=O)[nH]1	none
O=c1ccccn1Cc1c(F)cccc1Cl	none
COc1cc(-c2nnc(SCC3(c4ccccc4)OCCO3)o2)cc(OC)c1OC	none
CSc1nc2ccc(S(=O)(=O)NC3CCCCC3)cc2s1	none
CC1CC(C)CN(Cc2nc(N)nc(Nc3ccccc3)n2)C1 (stereo not given)	none
O=[N+]([O-])c1ccc(/C=N/Nc2nc(-c3ccccc3)c3cc(Br)ccc3n2)o1	Artemis inh 57.5
NC(=O)c1cc2cc(Br)ccc2oc1=NCc1ccccc1	none
O=C(/C=C/c1ccccc1)c1cc(Br)ccc(=O)c1O	Artemis inh 36.4
